The values below come from PubChem BioAssay AID1569 (National Center for Advancing Translational Sciences (NCATS), 2009).

SMILES strings stand for the structures. Inconclusive results are not listed. Values without a mark were called inactive. Activity calls are given as the source filed them. Calls come from the whole dose curve; as a rule, active = well fitted inhibition curve with a large enough effect; inconclusive = small, poorly fitted or top-dose-only effect, or effect the other way, or another doubt; inactive = no such curve, though single readings can be large or run the other way.
Potency is the fitted concentration of half-maximal effect.

The assay can be described thus: Confirmation Concentration-Response Assay for lipid storage modulators. Note: nearly all actives have a fitted effect of over 80% in size. Particulars: Drosophila S3 cells, lipid droplet BODIPY/CellTracker ratio, 18-24 h; series mostly up to 46.1 µM; activity change, negative = inhibition: at the top concentration. From the text: NIH Molecular Libraries Probe Production Centers Network [MLPCN] NIH Chemical Genomics Center [NCGC] MLPCN Grant: 1 R03 MH085686-01 Assay Submitter (PI): Beller, Mathias; Max-Planck-Institut fur Biophysikalische Chemie NCGC Assay Overview: Storing lipids as a reservoir for energy or the anabolism of elementary metabolites is a common feature of probably all cells and is conserved from bacteria to humans. The universal cellular lipid storage organelle is the so-called lipid storage droplet (LD). Although ubiquitous, LDs share a simple structure composed of a hydrophobic core that harbors the storage lipids, which is shielded by a droplet-specific phospholipid monolayer to which proteins are attached. The current model of LD biogenesis involves an incorporation of the lipid core into the membrane leaflets of the endoplasmic reticulum (ER) followed by a subsequent budding-like maturation of a LD, which ultimately pinches off. Once released, LD volume can increase by localized lipogenesis or fusion of existing droplets. Storage lipids are re-mobilized enzymatically by lipase activity. Lipase regulation in the adipocyte is heavily studied and involves multiple components including catecholamine signaling, the LD-associated proteins Perilipin and comparative gene identification-58 (CGI-58) and at least two lipases named hormone sensitive lipase (HSL) and adipocyte triglyceride lipase (ATGL). LD regulation outside of the adipocyte is poorly understood and only few components are known. However, there is an urgent need to learn more about ectopic fat depots as mislocalized storage of lipids, for example in the liver or muscle, is an eminent health problem associated with insulin resistance or the metabolic syndrome. We developed a laser-scanning cytometer assay to enable 1,536-well screening and combined the results of the small molecules screen with an RNAi database based on lipid storage. Exo1 identified in the primary screen (AID 1519) and several analogs were measured in the lipid storage assay as 24-point concentration-response curves to confirm potency and SAR.
We dispensed 4 uL of cells at 1.25 x 10^6 cells/mL into LoBase Aurora COC 1,536-well plates (black walled, clear bottom) with a bottle-valve solenoid-based dispenser (Aurora) to obtain 5,000 cells/well. Triacsin C (Sigma-Aldrich T-4540), an inhibitor of long-chain fatty acyl CoA synthetase that blocks synthesis of triglycerides, was used as a positive control for lipid under-storage. A total of 23 nL of compound solution of different concentrations were transferred to the assay plates using a Kalypsys pin tool equipped with a 1,536-pin array containing 10-nL slotted pins (FP1S10, 0.457-mm diameter, 50.8 mm long; V&P Scientific). One microliter of oleic acid (400 uM) was added, and the plate was lidded with stainless steel rubber gasket lined lids containing pinholes. After 18-24 h incubation at 24 degree Celsius and 95% humidity, 4 uL of the dyes BODIPY 493/503 (Molecular Probes) and the Cell Tracker Red CMTPX dye (Molecular Probes) were added to the wells to stain lipid droplets and enumerate cell number, respectively. Fluorescence was detected by excitation of the fluorophores with a 488-nm laser on an Acumen Explorer (TTP Lab Tech). The total intensity in channel 1 (500-530 nm) reflected lipid droplet accumulation. Cells were detected using channel 3 (575- 640 nm) with 5-um width and 100-um depth filters. The ratio of the total intensity in PMT channel 1 over total intensity of channel 3 was also calculated. Percent activity was computed relative to an internal control (100% inhibited lipid droplet deposition due to the presence of 20 uM Triacsin C), which was added to 32 wells/plate.
As for `COc1ccc(CCNC(=O)[C@H](C)N2C(=O)N3CCc4c([nH]c5ccccc45)[C@@]3(C)C2=O)cc1OC`, the Potency is 0.56 µM (active).

For the compound `COc1cccc(/C=C/C(=O)NCCc2ccc(OC)c(OC)c2)c1`, the Potency was 1.77 µM (active).

Turning to `Cc1ccc(-c2noc(C3CCCN(C(=O)c4ccccc4Br)C3)n2)cc1` (stereo not given), the “activity change, negative = inhibition” value is -18.5% [at 30.7 µM].

`CCOC(=O)c1cc2c(ccn2-c2ccc(F)cc2)n1CC(=O)NC(C)(C)C`: the Potency was 1.41 µM (active).

For the compound `CCOc1ccc(CCNC(=O)c2cc3sccc3n2CC)cc1OCC`, the Potency was 0.199 µM (active).

On to `CCn1c(Cc2ccc(OC)cc2)nnc1SCC(=O)Nc1cccc(C(=O)OC)c1`, for which the “activity change, negative = inhibition” value is -19.6%.

`CCOc1ccc(CCNC(=O)COC(=O)c2ccc3c(c2)OCCO3)cc1OCC`: the Potency is 1.41 µM (active).

Turning to `CCOC(=O)c1cc(CC)sc1NC(=O)C1CC(=O)NN1Cc1ccccc1` (stereo not given), the Potency is 0.315 µM (active).

For `COc1ccc(CCNC(=O)Cn2nnc(-c3ccc(N(C)C)cc3)n2)cc1OC`, the Potency was 0.705 µM (active).

As to `O=C1c2ccccc2C(=O)c2c(Nc3ccc(CCO)cc3)ccc(O)c21`, the Potency was 25 µM (active).

As for `Cn1cc(CNCc2ccc(OC(F)(F)F)cc2)c(-c2ccc3c(c2)OCCO3)n1`, the Potency is 6.28 µM (active).

`CCCCCCCCCC[n+]1cccc2c3ccccc3ccc21`: the Potency was 1.77 µM (active).

On to `CCOc1ccc(CCNC(=O)COC(=O)c2ccc(Cl)nc2)cc1OCC`, for which the “activity change, negative = inhibition” value was -20.7%.

Take `CCOC(=O)C1(Cc2ccc(Cl)cc2)CCN(C(C)Cc2ccc(O)c(OC)c2)CC1` (stereo not given): the Potency was 11.2 µM (active).

In the case of `O=C1C(Nc2ccccc2)=C/C(=N/S(=O)(=O)c2cccs2)c2ccccc21`, the Potency was 7.91 µM (active).

As for `COc1ccc(CCNC(=O)COc2ccc(-c3ccccc3)cc2)cc1OC`, the “activity change, negative = inhibition” value is 10.7%.

`CCN1CCCC1CNC(=O)C(=O)NCCc1ccc(OC)c(OC)c1` (stereo not given): the “activity change, negative = inhibition” value was 33.3%.

For the compound `COCc1ccc(C(=O)NC(C)c2cnn(-c3ccccc3C)c2C)o1` (stereo not given), the Potency was 12.5 µM (active).

In the case of `CCOc1ccc(CCNC(=O)COC(=O)/C=C/c2ccc(OCC#N)c(OC)c2)cc1OCC`, the Potency was 3.15 µM (active).

For `COC(=O)c1ccc(C(=O)NC2CCCc3c2cnn3-c2ccccc2F)nc1` (stereo not given), the Potency is 0.177 µM (active).

`COc1ccc(CCNC(=O)c2noc(C(C)C)c2[N+](=O)[O-])cc1OC`: the “activity change, negative = inhibition” value is 14.7%.

For `O=C(Nc1ccc(S(=O)(=O)N2CCCC2)cc1)c1ccc(CN2CCc3ccccc3C2)cc1`, the Potency is 14.1 µM (active).

For the compound `COc1c(C)cc(C(=O)C2CCCN(C(=O)c3ccc4[nH]ccc4c3)C2)cc1C` (stereo not given), the Potency was 17.3 µM (active).

As for `CN1CCN(C(=O)C2(NC(=O)NCc3ccccc3)CCCCC2)CC1`, the “activity change, negative = inhibition” value is 6.99%.

For `COc1ccc(CCNC(=O)CSc2ccc3ccccc3c2)cc1OC`, the Potency was 1.41 µM (active).

`CNC(=O)c1sc2nc(-c3ccc(OC)cc3)cn2c1C`: the Potency was 15.8 µM (active).

Turning to `CCOc1ccc(CCNC(=O)COC(=O)c2ccc(OC(C)C)cc2)cc1OCC`, the Potency was 0.158 µM (active).

Take `COc1ccc(/C=C(\NC(=O)c2cccs2)C(=O)Nc2ccc(C)cc2)cc1OC`: the Potency is 0.141 µM (active).

Take `S=C(Nc1cc(Cl)ccc1Oc1ccccc1)N1CCN(c2ccccn2)CC1`: the Potency is 2.5 µM (active).

For the compound `O=C(COC(=O)c1ccc(CO)cc1)NCc1cccs1`, the “activity change, negative = inhibition” value is 16.4%.

For `CCOc1ccc(CCNC(=O)Cn2cccc2C(=O)c2ccccc2)cc1OCC`, the Potency was 7.91 µM (active).

Turning to `CCCCc1c(O)nc(SCC(=O)NCCc2ccc(OC)c(OC)c2)[nH]c1=O`, the “activity change, negative = inhibition” value is 22%.

Take `Nc1cccc(-c2nc3cc(S(=O)(=O)c4ccc5oc(-c6cccc(N)c6)nc5c4)ccc3o2)c1`: the Potency was 6.28 µM (active).

For `CNc1cccc2c1C(=O)c1ccccc1C2=O`, the Potency is 6.28 µM (active).

On to `COc1ccc(CCNC(=O)CC2SC(N)=NC2=O)cc1OC` (stereo not given), for which the “activity change, negative = inhibition” value was 3.33%.

In the case of `Nc1c(C(=O)Nc2ccc(S(=O)(=O)N3CCCC3)cc2)sc2nc3ccc(OC(F)(F)F)cc3cc12`, the Potency was 8.88 µM (active).

Take `COc1cccc(C(=O)O[C@H]2[C@H](C)NS(=O)(=O)[C@H]3C[C@@H]4C=C[C@]23O4)c1`: the “activity change, negative = inhibition” value is 8.12%.

Take `COc1nc(Nc2nc3ccccc3c(=O)[nH]2)nc2ccc(C)cc12`: the Potency was 2.17 µM (active).

Consider `c1ccc(-c2cnn3c(-c4ccccc4)c(-c4ccccc4)nc3n2)cc1`, for which the Potency was 3.15 µM (active).

Turning to `Cc1ccc(S(=O)(=O)NCCC2=CCCCC2)cc1C(N)=O`, the Potency is 22.3 µM (active).
